Source: ChEMBL document CHEMBL3988442, “University of Dundee, Small-Polar-MMV Screening Library” (2021)
Out of some 48,000 compounds screened, about 13,000 (27%) showed an effect of 50% or more. Some of the results follow.

System: Wolbachia pipientis
Experiment: Anti-Wolbachia Cell-Based Screen
Format: functional
Design: scale not given: in the data most compounds retested in dose-response had high values
Settings: 5 µM

Row | SMILES | Percent Effect [%]
1 | O=C(CCc1cscn1)N1CCCC1c1noc(C2CC2)n1 (configuration not stated) | 2.466
2 | CCc1ccc(CN2Cc3nccn3CC(Cn3cncn3)C2)o1.O=C(O)C(F)(F)F (configuration not stated) | 101.6
3 | Cc1ccccc1S(=O)(=O)Cc1nsc(N(C)C)n1 | -10.46
4 | O=C(c1ccc2nccn2c1)N1CCCC1c1noc(C2CC2)n1 (configuration not stated) | 1.976
5 | O=C(NCc1ccco1)N1CCCCC1c1nc(C2CC2)no1 (configuration not stated) | 74.85
6 | COc1ccccc1N1CCC(CNC(=O)N(C)Cc2ccco2)C1 (configuration not stated) | 0.07203
7 | CC(C)CS(=O)(=O)CC(=O)NC(C)(C)c1cccc(F)c1 | 8.066
8 | CN(C)C(=O)c1cccnc1-c1ccc2c(c1)OCCO2 | -4.201
9 | NC(=O)C1CCCN(S(=O)(=O)c2cnn(-c3ccccc3)c2)C1 (configuration not stated) | 5.842
10 | O=C(NCc1cc(Cl)ccn1)NCc1ccco1 | -0.04027
11 | Cc1occc1C(=O)N1CCCC2(CCN(c3ccccc3)C2=O)C1 (configuration not stated) | 4.886
12 | Cn1cc(CN2CCC3(CC2)CC(c2ccncc2)C(=O)N3)cn1.O=C(O)C(F)(F)F.O=C(O)C(F)(F)F (configuration not stated) | 4.796
13 | CN(Cc1ccc(Cl)cc1)C(=O)Nc1cnn(CC(N)=O)c1 | 3.306
14 | Cc1cnn(CC2CN(CCCS(C)(=O)=O)CCO2)c1 (configuration not stated) | -24.88
15 | Cc1nc(N2CCCC2)nc2c1CCN(C(=O)CN(C)C)CC2.O=C(O)C(F)(F)F | -8.605
16 | Cc1ccc(-c2nc(CN3CCc4nn(C)c(=O)cc4C3)co2)cc1 | -7.957
17 | CN(c1cccc(C#N)c1)S(=O)(=O)c1cc(C(=O)O)ccc1Cl | -8.921
18 | CN(CCC(F)(F)F)Cc1nc2ccccc2c(=O)[nH]1 | -3.599
19 | Cc1cnc(N2CCC3(CC2)CCN(c2cncnc2)C3=O)nc1 | -8.08
20 | Cc1nc2ccccc2nc1CN(C)CC1CCCN1c1cccnn1 (configuration not stated) | 5.031
21 | CC(C)(C)OC(=O)NC1CCCN(Cc2cccs2)C1 (configuration not stated) | 5.758
22 | Cc1nn(C)c(N2CCOCC2)c1CNCC1CCCN1C (configuration not stated) | -4.188
23 | O=C(C1CCCO1)N1CCC2(CC1)COCCN2CC1CC1 (configuration not stated) | 91.17
24 | COCCN1CCCc2sc(C(=O)N3CCCN(C)CC3)nc21.O=C(O)C(F)(F)F | -1.049

Row | SMILES | Percent Effect [%]
25 | CN(C)C(=O)CN1C[C@H]2CCN(Cc3ccccc3)CC[C@H]2S1(=O)=O.O=C(O)C(F)(F)F | -15.21
26 | COc1ccc(Oc2nccnc2C2CCN(C(C)=O)CC2)cc1 | 88.85
27 | Cc1[nH]/c(=N\C(=O)c2csc(NC3CC3)n2)sc1C | 5.659
28 | CC(CNS(N)(=O)=O)c1ccc(F)c(F)c1 (configuration not stated) | -14.37
29 | CN1CCC(c2cccc(Cc3ccc(C(F)(F)F)cc3)n2)CC1 | 90.57
30 | O=C(O)C(F)(F)F.O=C(c1ccccc1)N1C[C@H]2CCC[C@@]2(COCc2ccncc2)C1 | 12.44
31 | CCC(O)(CNCc1ccncc1)c1ccc(Br)cc1 (configuration not stated) | 15.97
32 | CSc1ccc(C(=O)N2CC(=O)N(CC3CC3)CC(O)C2)cc1 (configuration not stated) | 119.8
33 | CCC(C)NC(=O)NCCC(=O)N1CCN(c2ccccn2)CC1 (configuration not stated) | 129.1
34 | CCc1nc(C2CCCN(C(=O)c3ccc4[nH]nnc4c3)C2)no1 (configuration not stated) | 1.903
35 | O=c1n(CCNc2cccc3ccccc23)nc2ccccn12 | 88.07
36 | COCC1c2nnn(C)c2CCN1C(=O)CCc1cccc(OC)c1 (configuration not stated) | 104.7
37 | Cc1[nH]c2ccccc2c1-c1ccnc(N[C@@H](CO)C(C)C)n1 | 99.82
38 | CNc1nccc(-c2cnc3sc(C)c(C)n3c2=O)n1 | 88.7
39 | Fc1cccc(Nc2nc(N3CCCC3)nc3c2CNCC3)c1 | 142.6
40 | OC1(Cn2ccc3ncccc32)CCN(Cc2cccs2)CC1 | 107.1
41 | CCc1ncnc(N2CCOCC2C(N)=O)c1F (configuration not stated) | 114.1
42 | COc1cc2c(cc1CNCc1cccnc1-n1cccn1)OC(C)C2.Cl (configuration not stated) | 12.76
43 | COc1cccc2c1OCC(CNC(=O)COCC(F)(F)C(F)F)C2 (configuration not stated) | -0.4399
44 | Cc1cc(C[S+]([O-])CC(=O)Nc2c(C)cccc2C)no1 (configuration not stated) | 4.503
45 | O=C(c1ccsc1)N1C[C@@H]2C[C@@H](c3nnc(C4CC4)o3)O[C@@H]2C1 | 1.173
46 | O=C(NCc1csc(Br)c1)c1cnccn1 | 122.2
47 | Cc1cc(-c2cnc(NCc3ccccn3)nc2C(C)C)on1 | 93.57
48 | Cc1nc(N(C)C)nc(NCCc2cnccn2)c1C | 98.55

Row | SMILES | Percent Effect [%]
49 | Cc1cnccc1NC(=O)CCc1ccsc1 | -8.034
50 | CCc1nnc2n1CCN(C(=O)c1cc3ccc(C)cc3[nH]1)C2 | 95.03
51 | CC(C)c1nc(C(=O)N2C[C@H]3CC[C@@H]2CN(C2CCOCC2)C3)cs1 | -6.079
52 | Cc1nn(C)cc1CN1CCC(C2Nc3ccccc3S(=O)(=O)N2)CC1 (configuration not stated) | -11.33
53 | CC1(C)COCCN1C(=O)Cc1csc(Cc2ccccn2)n1 | -7.387
54 | CN1CC(=O)N(C2CCNCC2)Cc2c(NC3CCC3)ncnc21 | 106.1
55 | O=C(CC1CCCO1)Nc1cccc(N2CCN(CC3CC3)CC2)c1 (configuration not stated) | -9.056
56 | Cc1ccsc1C(=O)N1CC2CC1(C(=O)NCc1ccco1)C2 | -21.25
57 | COc1ncccc1CNC(=O)N1CCC(CNC(C)=O)CC1 | 18.77
58 | CCN1CCN(c2ccc(CNC(=O)c3ccc(Cl)o3)cn2)CC1 | 4.733
59 | CN1CCN(c2cc(N3CCCC3CO)ncn2)Cc2ccccc21 (configuration not stated) | 10.62
60 | Cc1nccc(C2CN(C(=O)c3cncnc3)C2)n1 | 123.7
61 | CN(Cc1c(F)cccc1Cl)C(=O)Nc1cnn(CC(N)=O)c1 | -4.374
62 | COc1ccc(O[C@H]2COCCN(Cc3c[nH]c4ccccc34)C2)cc1 | 17.89
63 | C[C@H](NC(=O)c1cccc(CCC(C)(C)O)c1)C(N)=O | -11.41
64 | CC(C)C(NCc1ccc(Cn2cncn2)cc1)c1ccccc1 (configuration not stated) | 124.9
65 | N#Cc1cn(C2CC2)c(=O)n(Cc2ncc(-c3cccs3)o2)c1=O | 18.42
66 | CCn1nc(C)c(NC(=O)c2cc(NC(=O)C3CC3)n(C)n2)c1C | -7.543
67 | CC(C)CCOc1ccc(C(C)NC(=O)Cn2cccnc2=O)cc1 (configuration not stated) | -2.548
68 | CCc1nc(CCNC(=O)NC2CCC(=O)N(C)C2)sc1C (configuration not stated) | -4.769
69 | CN(C)S(=O)(=O)c1ccc(CN2CCCC2c2ccccc2)o1 (configuration not stated) | 8.974
70 | O=C(CCc1cccs1)N1CCC(Nc2cccnn2)CC1 | -8.369
71 | Cc1cnn(C2CCCN(C(=O)CCCn3ccnc3C)C2)c1 (configuration not stated) | 111.3
72 | Cc1n[nH]c(C)c1Sc1ccccc1NC(=O)CN1CCCC1 | 2.491
